Several values for one entry are separate records, joined by “and”; a condition that tells them apart may be missing. Equal entries are not always repeated. Where two headings read alike, the source gives them in different places.
Assays:
[1] = system: T1, RSK2(Kin.Dom.1-N-terminal); conditions: concentration: 1 μM, replicates: in singlicate, n = 1
T1 construct: gene RPS6KA3

[2] = system: T2, RSK2(Kin.Dom.2-C-terminal); conditions: concentration: 1 μM, replicates: in singlicate; n = 1
T2 construct: gene RPS6KA3

[3] = system: T3, RSK3(Kin.Dom.1-N-terminal); conditions: concentration: 1 μM, replicates: in singlicate, n = 1
T3 construct: gene RPS6KA2

[4] = system: T4, RSK3(Kin.Dom.2-C-terminal); conditions: concentration: 1 μM, replicates: in singlicate, n = 1
T4 construct: gene RPS6KA2

[5] = system: T5, RSK4(Kin.Dom.1-N-terminal); conditions: concentration: 1 μM, replicates: in singlicate, n = 1
T5 construct: gene RPS6KA6

[6] = system: T6, RSK4(Kin.Dom.2-C-terminal); conditions: concentration: 1 μM, replicates: in singlicate, n = 1
T6 construct: gene RPS6KA6

[7] = system: S6K1; conditions: concentration: 1 μM, replicates: in singlicate, n = 1
[8] = system: SBK1; conditions: concentration: 1 μM, replicates: in singlicate, n = 1
[9] = system: SGK2; conditions: concentration: 1 μM, replicates: in singlicate, n = 1
[10] = system: SGK3; conditions: concentration: 1 μM, replicates: in singlicate, n = 1
[11] = system: SGK; conditions: concentration: 1 μM, replicates: in singlicate, n = 1
[12] = system: SIK2; conditions: concentration: 1 μM, replicates: in singlicate, n = 1
[13] = system: SIK; conditions: concentration: 1 μM, replicates: in singlicate, n = 1
[14] = system: SLK; conditions: concentration: 1 μM, replicates: in singlicate, n = 1
[15] = system: T7, SNARK; conditions: concentration: 1 μM, replicates: in singlicate, n = 1
T7 construct: gene NUAK2

[16] = system: SNRK; conditions: concentration: 1 μM, replicates: in singlicate, n = 1
[17] = system: SRC; conditions: concentration: 1 μM, replicates: in singlicate, n = 1
[18] = system: SRMS; conditions: concentration: 1 μM, replicates: in singlicate; n = 1
[19] = system: SRPK1; conditions: concentration: 1 μM, replicates: in singlicate, n = 1
[20] = system: SRPK2; conditions: concentration: 1 μM, replicates: in singlicate, n = 1
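Also: KINOMEscan kinase panel screen.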

SMILES: COc1ccc(Nc2nccc(N3CCC(NC(=O)Nc4cc(C)ccc4C)C3)n2)cc1 (centres unmarked) [GSK1379741]
- %Inh [1]: 0%
- %Inh [2]: 0%
- %Inh [3]: 18%
- %Inh [4]: 0%
- %Inh [5]: 0%
- %Inh [6]: 0%
- %Inh [7]: 11%
- %Inh [8]: 0%
- %Inh [9]: 0%
- %Inh [10]: 0%
- %Inh [11]: 0%
- %Inh [12]: 0%
- %Inh [13]: 0%
- %Inh [14]: 0%
- %Inh [15]: 0%
- %Inh [16]: 0%
- %Inh [17]: 0%
- %Inh [18]: 0%
- %Inh [19]: 27%
- %Inh [20]: 0%

SMILES: COc1cc2c(cc1OC[C@@H](O)CO)ncc1c3ccc(C#N)cc3[nH]c21
- %Inh [1]: 80%
- %Inh [2]: 0%
- %Inh [3]: 11%
- %Inh [4]: 11%
- %Inh [5]: 88%
- %Inh [6]: 18%
- %Inh [7]: 40%
- %Inh [8]: 71%
- %Inh [9]: 0%
- %Inh [10]: 38%
- %Inh [11]: 47%
- %Inh [12]: 65%
- %Inh [13]: 21%
- %Inh [14]: 0%
- %Inh [15]: 89%
- %Inh [16]: 58%
- %Inh [17]: 0%
- %Inh [18]: 0%
- %Inh [19]: 0%
- %Inh [20]: 0%

SMILES: COc1ccc(Nc2nccc(N3CCC(NC(=O)Nc4cccc(C(C)=O)c4)C3)n2)cc1 (centres unmarked) [GSK1379731]
- %Inh [1]: 0%
- %Inh [2]: 0%
- %Inh [3]: 1%
- %Inh [4]: 0%
- %Inh [5]: 0%
- %Inh [6]: 2%
- %Inh [7]: 9%
- %Inh [8]: 20%
- %Inh [9]: 0%
- %Inh [10]: 0%
- %Inh [11]: 0%
- %Inh [12]: 0%
- %Inh [13]: 0%
- %Inh [14]: 0%
- %Inh [15]: 0%
- %Inh [16]: 0%
- %Inh [17]: 0%
- %Inh [18]: 0%
- %Inh [19]: 6%
- %Inh [20]: 0%

SMILES: Cc1c(Cn2c(C)nn3c(=O)cc(N4CCOC(C)C4)nc23)cccc1C(F)(F)F (centres unmarked) [GSK2344444]
- %Inh [1]: 10%
- %Inh [2]: 0%
- %Inh [3]: 3%
- %Inh [4]: 0%
- %Inh [5]: 1%
- %Inh [6]: 17%
- %Inh [7]: 9%
- %Inh [8]: 33%
- %Inh [9]: 0%
- %Inh [10]: 0%
- %Inh [11]: 9%
- %Inh [12]: 0%
- %Inh [13]: 0%
- %Inh [14]: 7%
- %Inh [15]: 0%
- %Inh [16]: 0%
- %Inh [17]: 0%
- %Inh [18]: 0%
- %Inh [19]: 32%
- %Inh [20]: 0%

SMILES: COc1ccc(COc2cc(-n3cnc4ccccc43)sc2C(N)=O)cc1 [GSK1024304]
- %Inh [1]: 18%
- %Inh [2]: 16%
- %Inh [3]: 17%
- %Inh [4]: 5%
- %Inh [5]: 2%
- %Inh [6]: 23%
- %Inh [7]: 0%
- %Inh [8]: 0%
- %Inh [9]: 10%
- %Inh [10]: 1%
- %Inh [11]: 0%
- %Inh [12]: 0%
- %Inh [13]: 0%
- %Inh [14]: 9%
- %Inh [15]: 2%
- %Inh [16]: 0%
- %Inh [17]: 0%
- %Inh [18]: 0%
- %Inh [19]: 29%
- %Inh [20]: 0%

SMILES: Fc1ccc(-c2ncn(CCCN3CCOCC3)c2-c2ccccn2)cc1 [SB-211742]
- %Inh [1]: 0%
- %Inh [2]: 49%
- %Inh [3]: 0%
- %Inh [4]: 35%
- %Inh [5]: 0%
- %Inh [6]: 0%
- %Inh [7]: 0%
- %Inh [8]: 0%
- %Inh [9]: 0%
- %Inh [10]: 0%
- %Inh [11]: 0%
- %Inh [12]: 0%
- %Inh [13]: 11%
- %Inh [14]: 23%
- %Inh [15]: 0%
- %Inh [16]: 0%
- %Inh [17]: 0%
- %Inh [18]: 0%
- %Inh [19]: 0%
- %Inh [20]: 60%

SMILES: O=C(NCCNc1ccnc(Nc2ccc(F)cc2)n1)Nc1ccccc1F [GSK1379880]
- %Inh [1]: 0%
- %Inh [2]: 0%
- %Inh [3]: 0%
- %Inh [4]: 0%
- %Inh [5]: 0%
- %Inh [6]: 2%
- %Inh [7]: 9%
- %Inh [8]: 41%
- %Inh [9]: 0%
- %Inh [10]: 0%
- %Inh [11]: 0%
- %Inh [12]: 0%
- %Inh [13]: 0%
- %Inh [14]: 11%
- %Inh [15]: 0%
- %Inh [16]: 0%
- %Inh [17]: 6%
- %Inh [18]: 0%
- %Inh [19]: 5%
- %Inh [20]: 0%

SMILES: NCCNS(=O)(=O)c1ccc(-c2ccnc3[nH]ccc23)cc1 [GSK977617]
- %Inh ([1]; 1 µM): 79% and 60%
- %Inh [2]: 0%
- %Inh ([3]; 1 µM): 40% and 14%
- %Inh ([4]; 1 µM): 29% and 22%
- %Inh ([5]; 1 µM): 54% and 23%
- %Inh ([6]; 1 µM): 48% and 37%
- %Inh ([7]; 1 µM): 71% and 73%
- %Inh ([8]; 1 µM): 79% and 57%
- %Inh ([9]; 1 µM): 24% and 4%
- %Inh ([10]; 1 µM): 57% and 44%
- %Inh ([11]; 1 µM): 45% and 33%
- %Inh ([12]; 1 µM): 12% and 0%
- %Inh ([13]; 1 µM): 21% and 0%
- %Inh ([14]; 1 µM): 89% and 75%
- %Inh ([15]; 1 µM): 89% and 82%
- %Inh ([16]; 1 µM): 16% and 0%
- %Inh ([17]; 1 µM): 11% and 0%
- %Inh [18]: 0%
- %Inh ([19]; 1 µM): 87% and 65%
- %Inh ([20]; 1 µM): 6% and 0%

SMILES: Nc1nccc(-c2c(-c3ccc(F)cc3)ncn2C2CCN(CC(F)(F)F)CC2)n1 [SB-236560]
- %Inh [1]: 14%
- %Inh [2]: 35%
- %Inh [3]: 13%
- %Inh [4]: 35%
- %Inh [5]: 0%
- %Inh [6]: 56%
- %Inh [7]: 0%
- %Inh [8]: 0%
- %Inh [9]: 0%
- %Inh [10]: 3%
- %Inh [11]: 25%
- %Inh [12]: 0%
- %Inh [13]: 0%
- %Inh [14]: 0%
- %Inh [15]: 0%
- %Inh [16]: 16%
- %Inh [17]: 0%
- %Inh [18]: 0%
- %Inh [19]: 19%
- %Inh [20]: 41%

SMILES: Cc1c2ccc(N(C)c3ccnc(Nc4cccc(S(N)(=O)=O)c4)n3)cc2nn1Cc1ccccc1.Cl.Cl [GW787226]
- %Inh [1]: 18%
- %Inh [2]: 0%
- %Inh [3]: 0%
- %Inh [4]: 0%
- %Inh [5]: 6%
- %Inh [6]: 0%
- %Inh [7]: 65%
- %Inh [8]: 0%
- %Inh [9]: 0%
- %Inh [10]: 0%
- %Inh [11]: 0%
- %Inh [12]: 42%
- %Inh [13]: 72%
- %Inh [14]: 66%
- %Inh [15]: 0%
- %Inh [16]: 0%
- %Inh [17]: 94.7%
- %Inh [18]: 67%
- %Inh [19]: 7%
- %Inh [20]: 0%
